# The list is not random: actives were taken first. Their share in the collection is about 7.1%.
# PINK1 expr mod – A Quantitative High throughput Screen to Identify Chemical Modulators of PINK1 Expression; PINK1 immunofluorescence, high-content cytometry, 24 h; Potency, µM (titrated, usually from 76.6 µM), usual class: activators; actives 0.2% (n = 410,000); AID 624263, 2012; active = well fitted activation curve with a large enough effect; inconclusive = small, poorly fitted or top-dose-only effect; cell line not stated here; also: nearly all actives have a fitted effect of over 65% in size
#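 Cells are seeded, rested 12 hours, then given compound at five concentrations or DMSO for 24 hours. After fixation, blocking and antibody staining, PINK1 amount and mitochondrial localization are scored; CCCP serves as control.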
# MCF10A rereplic – A quantitative high throughput screen for small molecules that induce DNA re-replication in MCF 10a normal breast cells | actives 2.9% (n = 350,000) | MCF 10A DNA re-replication, Hoechst nuclear intensity, 48 h | Potency, µM (doses to about 46.1 µM), hits mostly activators; also: nearly all actives have a fitted effect of over 50% in size
# ATXN viability – Viability Counterscreen for Primary qHTS for Inhibitors of ATXN expression | S2 cells (HEK-293 line with an ATXN2-luciferase reporter) viability, CellTiter-Fluor protease fluorescence, 24 h | Potency, µM (doses to about 56.7 µM), hits mostly cytotoxic | actives 0.49% (n = 400,000); also: nearly all actives have a fitted effect of over 40% in size
# IL1B secr inh – qHTS for Inhibitors of Inflammasome Signaling: IL-1-beta AlphaLISA Primary Screen | THP-1 LPS/ATP IL-1B secretion, AlphaLISA, 16 h; stronger effect = lower value | activity change, % at 57.5 µM | actives 4.7% (n = 360,000); in the data active = activity change below about -50%; inconclusive = mostly about -30% to -49%
#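 THP-1 cells pretreated 1 hr with compounds (up to 57.5 uM final), then stimulated with LPS (250 ng/mL final) plus ATP (1.25 mM final); secreted IL-1B measured by AlphaLISA after 16 hr, decreased signal indicating inhibition.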
# ATXN2 expr inh – Primary qHTS for Inhibitors of ATXN expression; HEK-293 ATXN2-luciferase reporter, luminescence, 24 h; Potency, µM (highest dose often 57 µM), usual class: inhibitors; actives 0.72% (n = 360,000); AID 1745845, 2022; also: nearly all actives have a fitted effect of over 55% in size
#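 qHTS (up to 57 uM final) was run with 24 h compound exposure of reporter cells at 37 °C. Each well was multiplexed: SteadyGlo luminescence measured ATXN2-luciferase expression after a fluorogenic Gly-Phe-AFC viability readout (25 uM final).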
# SW480 rereplic – A quantitative high throughput screen for small molecules that induce DNA re-replication in SW480 colon adenocarcinoma cells | SW480 DNA re-replication, Hoechst DNA content imaging, 48 h | Potency, µM (doses to about 46.1 µM), actives largely listed as activators | actives 1.8% (n = 340,000) | AID 624297, 2012; also: nearly all actives have a fitted effect of over 55% in size
#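 Hoechst fluorescence of nuclei (405 nm excitation, 500-530 nm emission) measured by plate-scanning imager after 48 hr compound exposure at 37 C; re-replication scored as increased number of nuclei with elevated intensity.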
# A number is an active result; n = inactive; u = inconclusive; x = no result given; [ ] = another dose, or the depositor's remark. Unless noted, calls follow the shape of the dose curve; as a rule, active = well fitted curve in the direction sought with a large enough effect; inconclusive = small, poorly fitted or top-dose-only effect, or another doubt; inactive = no such curve, though single readings can be large; an effect the other way counts as inactive or inconclusive.
SMILES,PINK1 expr mod,MCF10A rereplic,ATXN viability,IL1B secr inh,ATXN2 expr inh,SW480 rereplic
CC(C)(C)OC(=O)N1CCC(c2c(C(=O)NCc3ccccn3)cnn2-c2ccccc2)CC1,n,x,x,x,x,x
COc1nc(-c2ccccc2)ccc1-c1noc(C)n1,n,13µM,n,n,n,n
COc1ccc(NC(=O)CN2C(=O)C3(SCC(=O)N3c3cccc(OC)c3)c3ccccc32)cc1 (stereo unspecified),n,x,n,x,n,x
COc1cccc(Nc2nc(NCC3CCCO3)c3ccccc3n2)c1 (stereo unspecified),n,u,u,-122,u,n
O=c1oc2cc(Oc3ccc(C(F)(F)F)cc3[N+](=O)[O-])ccc2c2c1CCC2,n,u,n,n,n,n
COc1ccc(-c2onc3ccc(C(=O)/C=C/N(C)C)cc23)cc1,n,18µM,n,n,n,16µM
CSc1ncc(C(=O)N2CCN(c3cc(C)ccc3C)CC2)c(C)n1,n,x,n,x,n,x
CCc1nc2ccc(C(=O)Nc3cc(-c4ccccc4)ccc3OC)cn2c1N(CCN(C)C)CC1CC1,n,x,28µM,u,u,x
CNC(=O)c1nn(C)c2c1C(C)(C)Cc1cnc(Nc3ccc(N4CCN(C)CC4)cc3)nc1-2,x,x,x,x,1.72µM,x
CCN(CC)c1cc(C)c2cc(NC(=O)c3ccccc3F)ccc2n1,n,n,u,-56.7,n,n
CCCOc1ccc(CNC(=O)Cn2ncn3c(cc4sc(CC)cc43)c2=O)cc1,n,x,x,x,x,x
Cc1c(C(=O)N2CCN(CC(=O)Nc3ccccc3Cl)CC2)oc2ccc(Br)cc12,n,23µM,n,n,n,n
O=C(NN=Cc1ccccc1O)c1cccc([N+](=O)[O-])c1,n,n,u,n,u,0.581µM
CC1(C)Cc2c(C#N)c(N3CCN(C(=O)c4ccco4)CC3)nc(-c3ccco3)c2CS1,n,u,n,n,n,u
O=C(NC1CCC(O)CC1)c1cc(-c2ccc(Cl)cc2)nc2ccccc12 (stereo unspecified),n,n,n,-55.1,n,n
Cc1cccc(NC(=O)CSc2nc3ccc(N4C(=O)c5ccccc5C4=O)cc3s2)c1C,n,9.2µM,u,n,n,u
CCOC(=O)c1cccc(NC(=O)c2cc(-c3ccc(Cl)s3)nc3ccccc23)c1,n,x,n,x,n,x
CN1C(C(=O)c2ccccc2)=C(NC(=O)c2ccccc2Br)c2ccccc2S1(=O)=O,n,x,x,x,x,x
CCN(CC)S(=O)(=O)c1ccc(Cl)c(C(=O)Nc2nncs2)c1,n,n,n,n,n,n
Cc1cc2nc(/N=C(\N)NC(=O)C(C)C)nc(C)c2cc1C,n,n,u,-93.5,n,n
O=[N+]([O-])c1cc2cccnc2c2ncccc12,n,n,u,n,x,14.6µM
COc1cc(NC(=O)c2c(C)nn(-c3ccc(F)cc3)c2-n2cccc2)cc(OC)c1,n,x,n,x,n,x
Cc1ccc(NC(=O)c2nc[nH]c2C(=O)N2CCN(C(=O)OC(C)(C)C)CC2)cc1,n,u,n,n,n,n[9.22 µM]
Cc1ccc(-n2cnc3cc(C(=O)NC4CCCCCC4)ccc32)c(C)c1,n,x,u,x,n,x
Cc1ccc(C(=O)O)cc1NC(=O)CCc1c(C)noc1C,n,x,n,n,x,x
COc1ccccc1CNC(=O)CCNS(=O)(=O)/C=C/c1ccc(C)cc1,n,n,n,-55,n,n
O=C(c1nc(-c2ccc(Cl)cc2)n2c1CCCCC2)N1CCN(c2ccccc2)CC1,n,x,n,x,n,x
CN(C)c1ccc(/C=C/c2cc(=O)[nH]c3ccccc23)cc1,n,x,x,x,x,x
Cc1cc(C(=O)N/N=C/c2ccc(N(C)C)cc2)c2ccccc2n1,n,7.1µM,u,n,u,18µM

# Compound activity (PubChem BioAssay)
